These results are taken from PubChem BioAssay.

Calls of active or inactive are those of the source.

A short description of assay [1]: A549 cell viability effects, profiling panel, calcein-AM fluorescence, 48 h, basal (AID 1162). To be noted: higher = more signal.
A short description of assay [2]: adipocyte viability effects, profiling panel, cell-based, 3T3-L1 adipocytes, calcein-AM fluorescence, 48 h, basal (AID 1163). To be noted: 3T3-L1 adipocytes viability, higher = more signal.
Assay [3] in a line: HepG2 cell viability effects, profiling panel, calcein-AM fluorescence, 48 h, basal (AID 1164). The note with it: higher = more signal.
Assay [4] in a line: MM1S cell viability effects, profiling panel, calcein-AM fluorescence, 48 h, basal (AID 1165).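 Also: viability of MM1S multiple myeloma cells under basal unstimulated conditions.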 The note with it: higher = more signal.
Assay [5] is described as follows: basal RPMI8226 viability, no added stimulus, profiling panel, cell-based, calcein-AM fluorescence, 48 h, PK04 Diversity Set (AID 1166).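 Also: cells grown under basal conditions without added stimulus.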 To be noted: RPMI8226 myeloma viability, higher = more signal.
The nature of assay [6]: basal HepG2 mitochondrial membrane potential changes, profiling panel, cell-based, JC-1 fluorescence, 24 h, 100 nL compound (AID 1167). To be noted: higher = more signal.
Assay [7] in a line: basal 3T3-L1 adipocyte mitochondrial potential changes, profiling panel, cell-based, JC-1 fluorescence, 3T3-L1 adipocytes, 24 h, 100 nL compound (AID 1168). The note with it: JC-1 mitochondrial fluorescence, higher = more signal, called active from +8 up or from −8 down.
Assay [8] can be described thus: basal RPMI8226 mitochondrial membrane potential changes, profiling panel, cell-based, JC-1 fluorescence, 24 h, 100 nL compound (AID 1169). The note with it: RPMI8226 myeloma, JC-1 mitochondrial potential fluorescence, higher = more signal.
The nature of assay [9]: basal MM1S mitochondrial membrane potential changes, profiling panel, cell-based, JC-1 fluorescence, 24 h, 100 nL compound (AID 1170). To be noted: higher = more signal.
The nature of assay [10]: A549 lung cancer cell viability effects, profiling panel, resazurin fluorescence, 24 h, PK04 Diversity Set (AID 1171). To be noted: higher = more signal, called active from +8 up or from −8 down.
Also: test concentration not given here.

For `C[C@]1(C(=O)NC2CC2)c2ccccc2C(=O)N(Cc2cc(F)cc(C(F)(F)F)c2)[C@H]1c1ccc(CO)cc1`, the z-score is -0.685 in [1]; 0.274 in assay [2]; 0.0046 in [3]; 0.0749 in [4]; -0.237 in [5]; 1.2 in assay [6]. Further, the z-score is 0.0232 (inactive) in assay [7], 0.107 in assay [8], -0.328 in assay [9] and 1.79 (inactive) in assay [10].
Turning to `COc1ccc([Si](C)(C)[C@@H]2[C@@H](CC(=O)N3Cc4ccccc4C[C@H]3CO)O[C@]3(C(=O)N(Cc4ccc(I)cc4)c4ccccc43)[C@H]2C)cc1`, the z-score was -0.806 in assay [1]; 0.62 in assay [2]; -0.435 in assay [3]; -1.98 in [4]; -0.588 in [5]; 0.81 in assay [6]. Also, the z-score is 0.124 (inactive) in assay [7], -0.531 in [8], 0.122 in [9] and -0.663 (inactive) in assay [10].
On to `C=CCNC(=O)[C@@H]1[C@H]2C(=O)O[C@H](c3ccccc3)[C@H](c3ccccc3)N2[C@H](c2ccc(OCCO)cc2)[C@@]12C(=O)Nc1ccc(C#CC3=CCCCC3)cc12`, for which the z-score in assay [1] is -1.25; in assay [2] it was 0.73; in assay [3], -1.18; in [4], -2.12; in assay [5], -2.66; in assay [6], -1.11. In addition, the z-score in assay [7] is -0.194 (inactive); in assay [8], -1.19; in assay [9] it was -1.24; in [10] it was -1.49 (inactive).
As to `O=C1OCCC/C=C\[C@H]2OC34C=CCN(Cc5ccccc5)C(=O)[C@H]3N(CCO)C(=O)[C@@H]4C12` (stereo not given in full), the z-score was 0.457 in assay [1]; -0.728 in assay [2]; 1.21 in [3]; 1.64 in assay [4]; 0.998 in assay [5]; 1.03 in [6]. Further, the z-score in assay [7] is 0.857 (inactive); in [8] it was -0.0351; in [9], -0.27; in assay [10] it was 0.263 (inactive).
`C=C(COC)C(=O)CC[C@H](OC(C)=O)c1ccccc1OCCO`: the z-score was 0.0878 in [1]; 2.22 in assay [2]; -0.699 in [3]; -3.39 in assay [4]; -1.97 in assay [5]; 1.61 in [6]. For the same compound, the z-score in [7] is 0.862 (inactive); in assay [8], -0.699; in assay [9] it was -1.18; in assay [10] it was -0.164 (inactive).
In the case of `CC(C)C(=C=CC[C@H](O)c1cccc(OCCO)c1)C[C@H](O)c1ccccn1`, the z-score is 1.65 in assay [1]; -0.0875 in assay [2]; 0.731 in assay [3]; 0.301 in assay [4]; 0.942 in [5]; 0.807 in assay [6]. Moreover, the z-score was 0.259 (inactive) in assay [7], 0.509 in assay [8], -0.803 in assay [9] and 1.26 (inactive) in assay [10].
For the compound `CCOC(=O)C[C@H]1[C@H](OC(=O)c2ccc(-c3ccccc3)cc2)[C@@H](NC(=O)C2CCCCC2)c2cc(OCCCO)ccc2N1C(=O)Cc1ccc(OC)cc1`, the z-score was -0.869 in [1]; 0.0396 in [2]; -0.216 in assay [3]; -0.581 in assay [4]; -0.938 in [5]; 0.801 in assay [6]. For the same compound, the z-score in [7] was -0.199 (inactive); in [8], 0.823; in assay [9], 0.488; in [10] it was -0.0129 (inactive).
With `COc1ccc([Si](C)(C)[C@H]2[C@H](CCO)O[C@@]3(C(=O)N(Cc4ccccc4)c4ccc(NC(=O)[C@H](C)O)cc43)[C@@H]2C)cc1`, the z-score in assay [1] was -1.88; in [2] it was -1.49; in [3] it was -4.52; in assay [4] it was -2.62; in assay [5], -4.31; in assay [6], -2.86. The z-score was 0.364 (inactive) in [7], -0.961 in assay [8], -2.39 in assay [9] and -3.18 (inactive) in assay [10].
As to `C=CCOC(=O)[C@@H]1[C@H]2C(=O)O[C@H](c3ccccc3)[C@H](c3ccccc3)N2[C@H](c2ccc(OCCOC(=O)[C@@H]3C[C@@H]4C(=O)N[C@@H](CC(C)C)C(=O)N4[C@@H]3c3ccc(O)cc3)cc2)[C@@]12C(=O)Nc1ccc(I)cc12`, the z-score was -0.226 in assay [1]; 0.175 in assay [2]; -0.0024 in assay [3]; 0.26 in assay [4]; 1.31 in assay [5]; -1.61 in [6]. Besides, the z-score was 0.872 (inactive) in assay [7], -0.575 in [8], -0.925 in assay [9] and 0.595 (inactive) in assay [10].
Regarding `COC(=O)C1=CC(c2ccc(CO)cc2)=CC(C2CC2)N(Cc2cc3c(cc2Br)OCO3)C=C1C(=O)OC` (stereo not given), the z-score is -0.0232 in [1]; 0.679 in assay [2]; 0.522 in assay [3]; -0.785 in assay [4]; -2.39 in [5]; 0.733 in [6]. For the same compound, the z-score in [7] was 0.278 (inactive); in assay [8] it was -0.563; in assay [9], -1.34; in assay [10], -1.15 (inactive).
As to `COC(=O)[C@@]1(Cc2ccc(F)cc2)[C@H]2c3cc(C(=O)N4CCCC4)n(Cc4ccc(C(F)(F)F)nc4)c3C[C@H]2CN1C(=O)c1ccccc1`, the z-score in assay [1] was -0.29; in assay [2] it was 0.585; in assay [3], -1.06; in assay [4], -2.08; in assay [5], -1.37; in [6], 1.69. Further, the z-score is -0.439 (inactive) in assay [7], -0.799 in assay [8], -0.873 in [9] and 0.052 (inactive) in [10].
Regarding `CC(C)C[C@@H]1NC(=O)[C@H]2C[C@@H](C(=O)O)[C@@H](c3cccc(OCCO)c3)N2C1=O`, the z-score was -0.218 in [1]; -0.234 in assay [2]; -0.072 in [3]; -1.36 in [4]; -0.0757 in assay [5]; 0.664 in [6]. Moreover, the z-score is -0.115 (inactive) in [7], -0.0946 in assay [8], -0.449 in assay [9] and 0.668 (inactive) in assay [10].
For the compound `COCCCNC(=O)[C@@]1(Cc2ccccc2I)c2ccccc2C(=O)N(Cc2ccccc2OC)[C@H]1c1ccc(CO)cc1`, the z-score in assay [1] is 0.0588; in [2] it was -0.188; in assay [3], -0.387; in assay [4], -0.686; in assay [5] it was -1.58; in [6] it was 1.44. Moreover, the z-score in assay [7] was -0.217 (inactive); in assay [8], -0.533; in [9], -0.151; in assay [10], -0.113 (inactive).
`CCCNC(=O)[C@@]1(Sc2ccc(C)cc2)CC(=O)N(Cc2cc(C(F)(F)F)cc(C(F)(F)F)c2)[C@@H]1c1ccc(CO)cc1`: the z-score in assay [1] is -0.259; in [2] it was 1.2; in [3], -0.609; in assay [4], -0.254; in assay [5], -0.312; in assay [6], -0.537. The z-score in assay [7] was 0.196 (inactive); in assay [8] it was 0.293; in assay [9], -0.765; in [10], 0.149 (inactive).
For `COC(=O)Cn1c(C(=O)N(C)C)cc2c1C[C@H]1CN(C(=O)c3ccccc3)[C@@](Cc3ccccc3)(C(=O)OC)[C@@H]21`, the z-score is -0.314 in [1]; 0.275 in assay [2]; -0.479 in assay [3]; 0.0914 in assay [4]; -0.512 in assay [5]; -1.11 in assay [6]. For the same compound, the z-score is -0.327 (inactive) in assay [7], -0.146 in [8], -1.11 in assay [9] and 0.374 (inactive) in assay [10].
